Screening results as filed in PubChem.
Pf Dd2 inh – qHTS Primary assay for Inhibitors of Plasmodium falciparum Dd2 growth in vitro; Potency, µM (series often up to 28.9 µM), without a hit: at the top dose activity, negative = inhibition, hits mostly inhibitors; hit rate 4.3% among 120,000; P. falciparum Dd2 growth, SYBR Green, 72 h; active = well fitted inhibition curve with a large enough effect;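 note: plate controls were DMSO vehicle for no effect and reference drug for full effect; nearly all actives have a fitted effect of over 65% in size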
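Infected erythrocytes (Dd2, 0.3% parasitemia, 2.5% hematocrit final) are added to compound in RPMI-1640/Albumax II medium, grown 72 h at 37C in low oxygen, then lysed with saponin/Triton-X containing SYBR Green and read by fluorescence.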
The depositor's hits bear a star; i = inactive; [ ] = dose if it differs, or a comment. This excerpt belongs to a sample that is enriched for hits. Potency is the fitted concentration of half-maximal effect.

SMILES	Pf Dd2 inh
COc1ccc(CN2C[C@H](O)C[C@H]2c2nc(-c3cccc([N+](=O)[O-])c3)no2)c(OC)c1OC	-13.4%
CN(Cc1ccco1)C(=O)c1cccc2c1CCN2C(=O)Nc1ccccc1	i
COCCN(C)C[C@H]1C[C@H](CO)CN(C(=O)c2cc(C)c(C)s2)C1	-22.5%
CCCCNC(=O)Cc1csc2nc(C)c(-c3cc(C)n(-c4ccccc4CC)n3)c(=O)n12	-9.0%
COc1ccc(-c2cc(N3CCCN(C(=O)c4ccc5ncccc5c4)CC3)n[nH]2)cc1	i
COc1ccc(CN2CCN(Cc3cc4ccccc4[nH]3)CC2CCO)c(C)c1C (configuration not stated)	8.91µM*
CNC(=O)[C@@H]1CN(C(=O)C2CC=CC2)C[C@H]1CO	23.2%
CC(C)CN1CC[C@H]2COC(=O)N2c2cc(F)ccc2C1	i
CCOc1ccc(C2NC(=O)N(CC)C3=C2C(=O)OC3)cc1 (configuration not stated)	-1.4%
CC(C)c1nc2c(c(-c3ccc(O)cc3)n1)CN(CC1CCCCC1)CC2	3.55µM*
COc1ccc(-c2nc3c(c(-c4ccccc4)n2)CN(C(=O)c2cccc(Cl)c2)CC3)cc1	i
COc1ccc(OC)c(NC(=O)c2c(NCc3ccc(OC)c(OC)c3)sc3c2CCC(C)C3)c1 (configuration not stated)	5.62µM*
O=C1NC(=NC2CCCC2)C2(CCN([S+](=O)([O-])c3cccc(C(F)(F)F)c3)CC2)N1c1cc(F)cc(F)c1	-7.5%
COc1cccc(CNC(=O)NC2CCc3n[nH]c(=O)n3CC2)c1 (configuration not stated)	41.3%
O=C1CC(c2ccccc2)N(C(=O)CNC(=O)c2ccoc2)CCCCCN1 (configuration not stated)	-11.7%
CC(C)N1C(=O)C2(CCCCC2)C1C(=O)N1CCN(C)CC1 (configuration not stated)	-17.6%
COc1ccc2cc1Nc1ccc(cc1)C[C@H](NCc1ccc(C)o1)C(=O)N(C)[C@H](C(=O)NCCC(C)C)C2	1µM*
CCCN1CCC2(CCN(C(=O)c3ccc(F)cc3)CC2)Oc2ccccc21	i
CC(=O)N[C@@H]1C=C[C@@H](c2c(C)nn(-c3ccc(C)c(Cl)c3)c2C)C1	i
O=C1NC2(CCN(Cc3ccc(F)cc3)CC2)COc2ccccc21	3.16µM*
O=C(c1ccncc1)N1CC2CCC(C1)N2Cc1cccc(-c2ccsc2)c1	7.6%
Cc1cccc(N2CCN(CC(=O)N3CC[C@@](C)(O)[C@@H](O)C3)CC2)c1	4.7%
CCCc1cnc2c(c1SCC(=O)Nc1cccc(C)c1C)c(=O)n(C)c(=O)n2C	0.7%
COc1ccc2c(c1)-c1nc(NC(=O)c3ccc(C)cc3)sc1CC2	11.2µM*
Cc1noc(C)c1S(=O)(=O)N1CCCCC(NC(=O)c2c[nH]c(=O)cn2)C1 (configuration not stated)	-6.3%
SMILES	Pf Dd2 inh
CCc1cccc(NC(=O)Cn2cc(C(=O)c3ccncc3)c(=O)c3cc(C)c(C)cc32)c1	10µM*
CC(C)CC(=O)N1CCC(N2CC(OCC3CC3)C23CCOCC3)CC1 (configuration not stated)	-19.9%
COc1ccc(-c2ccc3nc(-c4cc(C)cc(C)c4)oc3c2)c(OC)c1OC	-7.7%
CC1CCCCN1Cc1c(O)ccc2c(=O)c(-c3ccc(Cl)cc3)coc12 (configuration not stated)	2.24µM*
CCOc1cc(-c2ccc(OC(=O)c3ccccc3Cl)c(OC)c2)cc(=O)c2c(C)oc(C)c12	-11.5%
CN(CC1CCOC1)S(=O)(=O)c1ccc2c(c1)CCCC2 (configuration not stated)	i
OC(COc1cccc(CN2CCC(c3ncon3)CC2)c1)CN1CCOCC1 (configuration not stated)	-2.6%
COCCN1C(=O)c2ccccc2C(C(=O)Nc2ccc3c(c2)OCCO3)C12CCCC2 (configuration not stated)	-23.0%
CNC(=O)[C@@H]1CN(C(=O)c2cc(C)on2)C[C@H]1COC	19.3%
COc1cccc([S+](=O)([O-])N2CCC(N3Cc4ccccc4C3=O)CC2)c1	-2.7%
Cc1c(C(=O)N2CCC(c3nc4ccccc4s3)CC2)oc2cc(Br)ccc12	-18.5%
CCCNC(=O)c1c(NC(=O)c2ccc(C)cc2)sc2c1CCCCC2	-2.3%
O=C1CCC2(CCNCC2)CCN1	18.3%
CCc1cccc(NC(=O)c2ccc3c(c2)N(C)C2CCCN2C3=O)c1 (configuration not stated)	-7.3%
N#Cc1ccccc1CN1C(=O)NC(c2cccnc2)(C2CCNCC2)C1=O (configuration not stated)	-8.3%
O=C1N(C2CCOCC2)C[C@H]2CN(Cc3cccc(Cl)c3)CCN12	i
CCC(CC)NC(=O)CCC1CCN(C(=O)c2ccc(C)cc2)CC1	-4.9%
COc1ccccc1-c1nnc2n1C(C(=O)NC(C)C)CC2 (configuration not stated)	-8.7%
